Data published in PubChem BioAssay AID686979 (National Center for Advancing Translational Sciences (NCATS), 2013).
Among all 420,000 compounds or so, about 50,000 (12%) were called active. Where a call stands in place of a potency, no number is given. Inconclusive results (about 26%) are left out. The call rests on the fitted dose curve; in most records, active means well fitted inhibition curve with a large enough effect; inconclusive means small, poorly fitted or top-dose-only effect; inactive means flat fitted curve, though single readings scatter. The full list was thinned out, with actives kept by preference.

Test: qHTS for Inhibitors of human tyrosyl-DNA phosphodiesterase 1 (TDP1): qHTS in cells in presence of CPT; further: nearly all actives have a fitted effect of over 55% in size
Conditions: chicken DT40 Tdp1-/-;hTDP1 cells + 20 nM CPT, ATP luminescence, 48 h; series mostly up to 46.2 µM
Text: Human tyrosyl-DNA phosphodiesterase 1 (TDP1) is a novel repair gene, and we propose to use it as a new target for anticancer drug development. TDP1 is not an essential protein, but under treatment with topoisomerase I poison (camptothecin: CPT), TDP1 works as a critical factor for cell survival. To directly identify novel TDP1 inhibitors active in a cellular environment, we have knocked-out the Tdp1 gene in chicken DT40 cells (Tdp1-/-) and generated a complemented counterpart cells that contains a stable transfection of the human TDP1 gene (Tdp1-/-;hTDP1 cells). For the primary screen, Tdp1-/-;hTDP1 cells will be exposed to small molecules in the presence or absence of CPT, and their growth kinetics will be evaluated after 48 hours by measuring ATP activity. […] The hit compounds will then be evaluated in the presence or absence of CPT using Tdp1-/- cells. […] In tertiary assays, biochemical gel-based assays will be used to assess whether the hit compounds specifically target TDP1. To this end, we have screened this cell line against the MLSMR in two primary screens. In one screen we add CPT and in the other we screen in the absence of CPT; this AID represents the screen where CPT was present. NIH Chemical Genomics Center [NCGC] NIH Molecular Libraries Probe Centers Network [MLPCN] MLPCN Grant: MH095538 Assay Submitter (PI): Yves Pommier, NCI
DT40-hTDP1 cells with 20 nM Camptothecin (add 20 microL of 1 mM CPT stock in 1 L of cell culture medium) were dispensed at 400 cells/5microL/well in tissue culture treated 1536-well white wall/solid bottom assay plates (Greiner Bio-One North America, NC, U.S.A.) using a Multidrop Combi 8 channel dispenser (Thermo Fisher, Waltham, MA, USA). 23 nL compounds and controls were transferred using the pin tool (Kalypsys, San Diego, CA, USA) to the assay plates. The assay plates were then incubated at 37 masculineC for a minimum 48 hr. Three microL of Cell Titer Glo solution was added to the plates and incubated at RT in dark for 30 min. Luminescence was read using ViewLux (Perkin Elmer) with 1 sec exposure slow speed, high gain and 2x binning.
Potency means the concentration at half of the fitted maximal effect.

Row | SMILES | Potency
1 | CC(C)(C)c1ccc(C(=O)C[N+]2(C)CCCc3ccccc32)cc1 (stereo not given) | 3.55 µM (active)
2 | COC(=O)c1cc(NC(=O)c2sc3ccccc3c2Cl)cc(C(=O)OC)c1 | inactive
3 | O=C(Nc1ccn(Cc2ccccc2)n1)c1n[nH]c([N+](=O)[O-])c1Cl | inactive
4 | O=c1[nH]c2ccccc2n1C1CCN(CCOc2ccccc2)CC1 | 3.66 µM (active)
5 | CCS(=O)(=O)N1CCC(C(=O)N2CCN(c3ccccc3)CC2)CC1 | inactive
6 | COCCCNc1nc2ccccc2nc1NS(=O)(=O)c1ccc(F)cc1 | inactive
7 | COc1cc(C2/C(=C(\O)c3ccc4c(c3)CC(C)O4)C(=O)C(=O)N2Cc2ccco2)ccc1O (stereo not given) | inactive
8 | O=C(NCc1ccccc1)[C@@H]1CSC2c3ccccc3C(=O)N21 (stereo not given in full) | inactive
9 | COc1ccc(Cl)cc1NC(=O)C1CC(=O)N(c2ccc(F)cc2)C1 (stereo not given) | inactive
10 | O=C(NCCCN1CCCCC1)c1ccc2c(c1)NC(=O)C(N1CCOCC1)S2 (stereo not given) | inactive
11 | CCOc1cc(C=NNC(=O)CCCC(=O)NN=Cc2ccc(O)c(OCC)c2)ccc1O | inactive
12 | CC1(C)CC(=O)C=C(c2cccc3c2Oc2ccccc2S3)C1 | inactive
13 | O=C(Nc1ccc2ccccc2c1)/C(=C\c1ccc2c(c1)OCO2)NC(=O)c1ccco1 | inactive
14 | Cc1ccccc1Nc1c([N+](=O)[O-])ccc2nonc12 | inactive
15 | Cc1c(NC(=S)NCc2ccc(F)cc2)cccc1[N+](=O)[O-] | 20.6 µM (active)
16 | COC1C(CO)OC(n2cnc3c(=S)nc(N)[nH]c32)C1O (stereo not given) | 16.4 µM (active)
17 | Cc1cc(C)cc(NS(=O)(=O)c2ccc3[nH]cc(C(=O)N4CCCCC4)c(=O)c3c2)c1 | inactive
18 | CC(=O)c1ccc(N2CCN(C(=O)CCNC(=O)Cn3ccc4ccccc4c3=O)CC2)cc1 | inactive
19 | CCOC(=O)c1c(NC(=O)/C=C/c2ccco2)sc(C)c1C | inactive
20 | CN1CCN(S(=O)(=O)c2cccc(C(=O)Nc3sccc3C#N)c2)CC1 | inactive
21 | O=[N+]([O-])c1ccc2c(c1)C(N1CCOCC1)/C(=C/C1(O)CCCCC1)O2 (stereo not given) | inactive
22 | C/[N+]([O-])=C\c1ccc([N+](=O)[O-])o1 | 25.9 µM (active)
23 | Cc1ccc(Cn2cc(CN3CC(N4CCN(C)CC4)CS3(=O)=O)nn2)cc1 (stereo not given) | inactive
24 | COc1ccc(C(=O)OCC(=O)Nc2cccc(C(C)=O)c2)cc1OC | inactive
25 | CCN(C(=O)CSc1ncnc2sccc12)c1c(N)n(Cc2ccccc2)c(=O)[nH]c1=O | inactive

Row | SMILES | Potency
26 | CN(C(=O)COC(=O)c1cc(-c2ccco2)nc2ccccc12)C1CCS(=O)(=O)C1 (stereo not given) | inactive
27 | COc1c(O)ccc2c1CN1CCc3cc4c(cc3C1C2)OCO4 (stereo not given) | 14.6 µM (active)
28 | O=C1OCC2=C1C(c1ccc(Cl)cc1)c1cc3c(cc1O2)OCO3 (stereo not given) | 29.1 µM (active)
29 | Cc1c(C(=O)Nc2cccc(-c3nnc4n3CCCCC4)c2)oc2ccccc12 | 14.6 µM (active)
30 | COc1ccc(NC(=O)CCNC(=O)Cn2cnc3sc4c(c3c2=O)CCCC4)cc1OC | inactive
31 | CC(=O)C(CC(=O)N1CCCC1)C(=O)Nc1ccc(Cl)cc1 (stereo not given) | inactive
32 | COC[C@@H]1NS(=O)(=O)c2ccc(Br)cc2O[C@H]1c1ccccc1 | inactive
33 | O=C(NCc1ccc(F)cc1)C1CCN(C(=O)Nc2ccc(F)cc2)CC1 | inactive
34 | C/C(=C/c1ccccc1)C(=O)N1CCN(c2ccccc2)CC1 | inactive
35 | Cc1ccc(S(=O)(=O)n2nc(OC(=O)C(C)(C)C)cc2N)cc1 | inactive
36 | Cc1ccc(C(=O)NC(C)c2ccccc2)cc1Br (stereo not given) | inactive
37 | Cc1cc(C)nc(N/N=C/c2c(CO)cnc(C)c2O)n1 | inactive
38 | O=C(CCc1ccc(O)cc1)NN=Cc1cc(Br)ccc1O | 8.2 µM (active)
39 | CCN1CCN(C(=O)CN(C)S(=O)(=O)c2ccc3ccccc3c2)CC1 | inactive
40 | Cn1c(=O)n(CCc2ccccc2)c(=O)c2c1nc1n2CCCN1c1ccccc1 | inactive
41 | CC(C)C(NC(=O)C1CCC(C(C)(C)C)CC1)C(=O)NCCCN1CCCCC1 (stereo not given) | inactive
42 | Cc1csc(NC(=O)CSc2nc(=O)n(CCCN(C)C)c3c2CCC3)n1 | inactive
43 | Cc1cc(Cl)ccc1NNC(=O)c1snnc1C | inactive
44 | CC(C)CC(NS(=O)(=O)c1ccc2c(c1)oc(=O)n2C)C(=O)NCc1ccccc1Cl (stereo not given) | inactive
45 | O=C(Nc1ccon1)c1nc[nH]c1C(=O)NCc1ccccc1 | inactive
46 | CCn1c(Cc2cccs2)nnc1SCC(=O)c1ccc(C)cc1 | 11.2 µM (active)
47 | Cc1cccc(C)c1Nc1c(-c2ccccc2O)nc2ncccn12 | 20.6 µM (active)
48 | O=C1OC(OC(=O)c2ccccc2Br)C(N2CCOCC2)=C1Cl (stereo not given) | inactive
49 | Cc1ccccc1Cn1nc(C)c(NC(=O)C(F)(F)F)c1C | inactive
50 | CCOC(=O)C(NC(=O)CC(C)C)(Nc1sc2c(c1C(N)=O)CCCC2)C(F)(F)F (stereo not given) | inactive

Row | SMILES | Potency
51 | CC(C)N(C(=O)Cn1cc(S(=O)(=O)CC(=O)N2CCOCC2)c2ccccc21)C(C)C | inactive
52 | O=C(CNS(=O)(=O)c1cccc(C(F)(F)F)c1)Nc1ccccc1F | inactive
53 | O=C(CSc1ccc(-c2ccc(Br)cc2)nn1)NCC1CCCO1 (stereo not given) | inactive
54 | NS(=O)(=O)c1ccc2nc(NC(=O)C3=COCCO3)sc2c1 | inactive
55 | COCCNc1ccc(-c2n[nH]c(=O)c3ccccc23)cc1[N+](=O)[O-] | 14.6 µM (active)
56 | COc1ccc2oc(N)nc2c1 | inactive
57 | CCCCCCNC(=O)CSc1nccn1Cc1ccccc1 | inactive
58 | CCCCN(CC)CCCNC(=O)c1nn(C)c2c1CSc1ccccc1-2 | 25.9 µM (active)
59 | O=C(Cn1nnc(-c2ccc3c(c2)OCO3)n1)NCc1ccco1 | inactive
60 | CCSc1ncc(Cl)c(C(=O)Nc2c(C(=O)c3ccccc3)oc3ccccc23)n1 | inactive
61 | CCOC(=O)[C@H]1[C@H]2COc3ccc(OC)cc3[C@@H]2N2C(=O)c3ccc(F)cc3NC(=O)[C@@]12C | inactive
62 | O=C(Nc1ncccc1O)c1ccc(S(=O)(=O)N2CCCC2)cc1 | 14.6 µM (active)
63 | O=C(c1cc(-c2ccc(Cl)s2)nc2ccccc12)N1CCOCC1 | inactive
64 | CSc1nnc(-c2ccc(C(F)(F)F)cn2)o1 | inactive
65 | O=C(N[C@@H](Cc1c[nH]c2ccccc12)C(=O)O)OCC1c2ccccc2-c2ccccc21 | inactive
66 | CC(C)=CCC/C(C)=C/CC/C(C)=C/CC/C(C)=C/CO | inactive
67 | Nc1nc(NC(=O)/C=C/c2ccc(F)cc2)nn1-c1ccccc1 | inactive
68 | COc1ccc(-c2csc(N3CCN(Cc4ccc5c(c4)OCO5)CC3)n2)cc1 | inactive
69 | O=C(NCCc1ccc(Cl)cc1)c1cccc(N2CCCC2=O)c1 | inactive
70 | O=C(NC1CC(=O)N(c2ccc(F)cc2)C1)C1CCCCC1 (stereo not given) | inactive
71 | CCOC(=O)C1(Cc2cccc(OC)c2)CCCN(S(=O)(=O)c2cccnc2)C1 (stereo not given) | inactive
72 | O=C(NC1CCN(C(=S)NCc2ccco2)CC1)c1ccc(F)cc1 | inactive
73 | CCNS(=O)(=O)c1ccc(NC(=O)CSc2nc(-c3ccco3)cc(C(F)(F)F)n2)cc1 | 7.31 µM (active)
74 | Cc1ccc(-c2csc(-c3c[nH]c4ccccc34)n2)cc1 | 16.4 µM (active)
75 | COc1ccc(C2=NN(c3nc4ccccc4s3)C(=O)C2)cc1 | 20.6 µM (active)
